Experimental data: ChEMBL document CHEMBL4513141, “CO-ADD screening of NIH (USA) - Clinical Collection” (2021)
Potency and affinity values are given separately.

Assays:
[1] = test system: Staphylococcus aureus; conditions: Concentration 20 uM; ASSAY_TEST Inhibition of Bacterial Growth; detection method Absorption (OD600); MEDIA CAMHB; plate type 384well; NBS; CORNING #3640; time 18 hr
[2] = test system: Escherichia coli; conditions: Concentration 20 uM; ASSAY_TEST Inhibition of Bacterial Growth; detection method Absorption (OD600); MEDIA CAMHB; plate type 384well; NBS; CORNING #3640; time 18 hr

SMILES	Inhibition [1] [%]	Inhibition [2] [%]
CC(C)(C)C(O)/C=C/c1ccc2c(c1)OCO2 (centres undefined) [STIRIPENTOL]	0.92	6.07
N#Cc1ccc(C(c2ccc(C#N)cc2)n2cncn2)cc1 [LETROZOLE]	12.65	-0.32
CC(=O)OCC(=O)NCCCOc1cccc(CN2CCCCC2)c1.Cl [ROXATIDINE ACETATE HYDROCHLORIDE]	9.98	5.49
Cl.O=C(c1ccc(OCCN2CCCCC2)cc1)c1c(-c2ccc(O)cc2)sc2cc(O)ccc12 [RALOXIFENE HYDROCHLORIDE]	16.87	-1.03
COCC1=C(C(=O)OC(C)OC(=O)OC(C)C)N2C(=O)[C@@H](NC(=O)/C(=N\OC)c3csc(N)n3)[C@H]2SC1 (some centres undefined) [CEFPODOXIME PROXETIL]	-13.09	5.31
Cc1cccc(CN2CCN(C(c3ccccc3)c3ccc(Cl)cc3)CC2)c1.Cl.Cl (centres undefined)	9.26	2.8
Cl.O.OC[C@H]1O[C@@H](n2cnc3c(N[C@H]4CCC[C@@H]4O)ncnc32)[C@@H](O)C1O (some centres undefined)	7.67	1.98
OCc1cccnc1 [NICOTINYL ALCOHOL]	10.46	0.45
COc1ccc2[nH]c([S+]([O-])Cc3ncc(C)c(OC)c3C)nc2c1 (centres undefined) [OMEPRAZOLE]	3.38	-0.65
Cc1nccn1CC1CCc2c(c3ccccc3n2C)C1=O (centres undefined) [ONDANSETRON]	4.05	7.33
CSc1ccc2c(c1)N(CCC1CCCCN1C)c1ccccc1S2.Cl (centres undefined) [THIORIDAZINE HYDROCHLORIDE]	2.86	7.48
CCc1c(C)[nH]c2c1C(=O)C(CN1CCOCC1)CC2.Cl (centres undefined) [MOLINDONE HYDROCHLORIDE]	-5.38	4.7
CC[C@H](C)C(=O)O[C@H]1CCC=C2C=C[C@H](C)[C@H](CC[C@@H]3C[C@@H](O)CC(=O)O3)[C@H]21 [MEVASTATIN]	-0.69	8.43
CCN1CC(CCN2CCOCC2)C(c2ccccc2)(c2ccccc2)C1=O.Cl (centres undefined)	-18.77	2.66
CCCC(=O)Nc1ccc(OCC(O)CNC(C)C)c(C(C)=O)c1.Cl (centres undefined) [ACEBUTOLOL HYDROCHLORIDE]	10.2	2.85
Nc1nnc(-c2cccc(Cl)c2Cl)c(N)n1 [LAMOTRIGINE]	8.71	4.49
COc1ccccc1OCC(O)CN1CCN(CC(=O)Nc2c(C)cccc2C)CC1.Cl.Cl (centres undefined) [RANOLAZINE HYDROCHLORIDE]	15.16	-4.15
C[C@H]1O[C@@H](O[C@H]2[C@@H](O)C[C@H](O[C@H]3[C@@H](O)C[C@H](O[C@H]4CC[C@@]5(C)[C@H](CC[C@@H]6[C@@H]5C[C@@H](O)[C@]5(C)C(C7=CC(=O)OC7)CC[C@]65O)C4)O[C@@H]3C)O[C@@H]2C)C[C@H](O)[C@@H]1O (some centres undefined)	15.53	-7.29
CCCc1nc2c(C)cc(-c3nc4ccccc4n3C)cc2n1Cc1ccc(-c2ccccc2C(=O)O)cc1	33.03	4.91
CCOC(=O)[C@H](CCc1ccccc1)N[C@H]1CCc2ccccc2N(CC(=O)O)C1=O.Cl [BENAZEPRIL HYDROCHLORIDE]	9.63	0.93
CCCc1nc(C(C)(C)O)c(C(=O)OCc2oc(=O)oc2C)n1Cc1ccc(-c2ccccc2-c2nnn[nH]2)cc1 [OLMESARTAN MEDOXOMIL]	10.76	-6.4
CC(C)(C)NC(=O)[C@@H]1C[C@@H]2CCCC[C@@H]2CN1C[C@@H](O)[C@H](Cc1ccccc1)NC(=O)[C@H](CC(N)=O)NC(=O)c1ccc2ccccc2n1.CS(=O)(=O)O [SAQUINAVIR MESYLATE]	-19.12	7.7
